High-throughput results (PubChem)
Only some compounds are listed: those with a hit (about 7.1% of all), similar ones and a draw of the others.
Marburg entry: inhibitors of Marburg virus binding or entry into cells; Marburg virus pseudotype entry/binding inhibition, cell-based; Potency, µM (top dose mostly 49.2 µM), hits mostly inhibitors; 18,000 tested, 6.5% active
LASV entry inh: Lassa virus entry inhibition. 18,000 tested, 4.1% active. Potency, µM (highest dose often 49.2 µM), most hits filed as inhibitors. Lassa virus pseudotyped entry inhibition, cell-based qHTS
Hits are given with their value; – = inactive; ? = inconclusive; · = no result given; ! = a repeat was not active; [ ] = dose if it differs, or a comment. Calls follow the shape of the full dose curve; tested in HEK293 cells.

SMILES | Marburg entry | LASV entry inh
CC(C)=CCN1C(=O)C2(CC(C)=C[C@@H](C)O2)c2c(Br)cccc21 (some centres not stated) | –[8.59 µM] | –[8.59 µM]
COc1ccc(NC(=O)c2cc(OCCCN(C)C)nn2Cc2ccccc2)cc1 | 8.91µM | ?
O=C(NCc1ccccc1)c1ccc(-c2ccccc2C(F)(F)F)o1 | – | 11µM
O=C1Nc2cccc(Br)c2[C@@]12O[C@H](COc1ccccc1)CC1=CCCC12 (some centres not stated) | ? | –[8.59 µM]
COc1ccc(NC(=O)OCCN2CCN(Cc3ccccc3)CCC2=O)cc1 | – | –
Cc1ccc(CN2[C@@H](C)[C@@H](c3ccccc3)Oc3c(Cl)cccc3S2(=O)=O)cc1 | ? | –
O[C@@H](CNC[C@H](O)[C@H]1CCc2cc(F)ccc2O1)[C@@H]1CCc2cc(F)ccc2O1 | 10µM | ?
CC1(C)CC(=O)C2=C(C1)O[C@@]1(CCCCN3C(=O)c4ccccc4C3=O)Cc3ccccc3[C@H]2O1 | –[8.59 µM] | –[8.59 µM]
CN(C)[C@H]1CCN([C@H]2C[S+](=O)([O-])N[C@H]2COCc2ccccc2)C1 | – | –
CC[C@H](C)[C@H](NC(=O)[C@H](Cc1ccc(O)cc1)NC(=O)[C@@H]1CCCN1C(=O)[C@@H](NC(=O)[C@@H](N)CCCCN)[C@@H](C)CC)C(=O)N[C@@H](CC(C)C)C(=O)O | – | –
NC(Cc1ccc(O)c(O)c1)C(=O)O (configuration not stated) | 1.58µM | –
COc1ccc2cc1Oc1ccc(cc1)C[C@H]1c3c(cc4c(c3Oc3cc5c(cc3OC)CCN(C)[C@@H]5C2)OCO4)CCN1C | 1.78µM | ?
COc1cc(CCN2C(=O)NC(c3ccccc3)C(C(C)=O)=C2C)cc(OC)c1OC (configuration not stated) | –[8.59 µM] | –[8.59 µM]
CCOC(=O)C1=C(CCl)NC(=O)N(C(C)=O)C1c1ccccc1 (configuration not stated) | –[8.59 µM] | ·
Cc1ccc(C(=O)OC[C@H]2O[C@H](Cl)C[C@H]2OC(=O)c2ccc(C)cc2)cc1 | –[8.59 µM] | –[8.59 µM]
O=C1C[C@@H](c2ccc(O)cc2)Oc2cc(O)cc(O)c21 | – | –
COC(=O)[C@@H]1CC[C@H](C)[C@@H](c2ccc(C)cc2)N1C(=O)c1ccc(C=NOC[C@@H](O)[C@H]2O[C@@H]3OC(C)(C)O[C@H]3[C@@H]2O)cc1 | –[8.59 µM] | ·
COc1ccc(-c2ccc3c(NC(=O)C4CC4)n[nH]c3n2)cc1 | – | –
C[C@H]1CN(CCc2ccccc2)C(=O)[C@H]1CC(=O)Nc1ccc(Br)cc1 | – | ·
CC=CC1=CC2=CC(=O)C(C)(OC(=O)c3c(C)cc(O)cc3O)C(=O)C2=CO1 (configuration not stated) | –[8.59 µM] | ·
O=C1C=C2C(=CCOC2O)O1 (configuration not stated) | 1.1µM | 3.2µM
CS(=O)(=O)Nc1ccc(N=Cc2c(O)[nH]c3ccccc23)cc1 | – | –
CC1=CC2C(=O)c3cccc(O)c3C(=O)C2C(O)=C1 (configuration not stated) | – | –
COC(=O)c1cc(CNC(=O)c2cccc(F)c2)cc(NC(=O)c2ccccc2OC)c1 | 141µM | ?
NCCNS(=O)(=O)c1ccc(Cl)c2ccncc12 | – | –
SMILES | Marburg entry | LASV entry inh
Oc1ccc2c3c1O[C@H]1c4[nH]c5ccccc5c4C[C@@]4(O)C(C2)N(CC2CC2)CCC314 (some centres not stated) | 13µM | ?
Cc1ccc2c(c1)C1(CCN(CCc3nc(-c4ccccc4)oc3C)CC1)OC(=O)N2 | ? | 13µM
CCN1C(=S)NC(c2cccs2)C(C(=O)OC)=C1C (configuration not stated) | –[8.59 µM] | –[8.59 µM]
CCN(CC)CCNC(=O)COc1ccc(Cl)cc1 | – | –
CC(=O)O[C@H]1[C@H]2O[C@]23[C@@H]2CC[C@@H]4C[C@@H](O)CC[C@]4(C)[C@H]2CC[C@]3(C)[C@H]1c1ccc(=O)oc1 | 0.0891µM | 0.199µM
COc1cc(-c2cc(C)c3cccc(OC)c3n2)cc2c1OCCN(C(=O)CCn1ccc(C)n1)C2 | – | 35µM
CCCCCC(=O)N1C[C@@H](n2cc(-c3ccc(F)cc3)nn2)[C@H](O)C[C@H]1c1ccc(C)cc1 | ? | –
COc1cccc2c1[C@H](C=Cc1ccccc1)[C@@H]([C@H](O)COC(C)=O)OC2 | –[8.59 µM] | –[8.59 µM]
C=C1CC[C@H](O)CC1=C/C=C1\CCC[C@]2(C)[C@@H]([C@H](C)CC[C@@H](O)C(C)(C)O)CC[C@@H]12 | – | 16µM
COC(=O)CC=C[C@@H](C)[C@H](OC)c1cc(OC)ccc1Br | –[8.59 µM] | –[8.59 µM]
Cc1ccc(NC(=O)c2ccoc2)cc1-c1ccc(C(=O)NCC2CC2)cc1 | – | ?
CC[C@@H](C)[C@H](NS(=O)(=O)c1ccc(F)cc1Br)C(=O)OC | – | –
O=C(/C=C/c1ccc(O)cc1)c1cccs1 | – | –
CCCCCCCCCCCCC(=O)N1CCCC[C@H]1CNC(=O)[C@@H](N)CCCCN | 28µM | –
